# Experimental data as given in PubChem BioAssay (NCI).
# Compounds without any hit were thinned out: in the full panel of roughly 83,000, 20% have a hit.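 Percent growth is the endpoint: 0 to 100 indicates growth inhibition (40 means 60% inhibition), 0 means no net growth, and negative values indicate cell death.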 Unmarked numbers belong to inactive results. Calls of active or inactive are those of the source. Rule for the calls: active = growth percent below 10; inactive = the rest.
# Assays:
# Test in all cases: NCI-60 one-dose screen, 48 h (100 = growth as untreated, 0 = no growth, -100 = all killed)
# Settings in all cases: 10 µM unless noted
# HCT-15 colon = system: HCT-15 colon
# HT29 colon = system: HT29 colon
# SNB-75 CNS = system: SNB-75 CNS
# SNB-19 CNS = system: SNB-19 CNS
# U251 CNS = system: U251 CNS
# PC-3 prostate = system: PC-3 prostate
# SK-MEL-5 melanoma = system: SK-MEL-5 melanoma
# LOX IMVI melanoma = system: LOX IMVI melanoma
# SK-MEL-2 melanoma = system: SK-MEL-2 melanoma
# EKVX NSCLC = system: EKVX NSCLC
# SN12C renal = system: SN12C renal
# UO-31 renal = system: UO-31 renal
# TK-10 renal = system: TK-10 renal
# ACHN renal = system: ACHN renal
# CAKI-1 renal = system: CAKI-1 renal
# A498 renal = system: A498 renal
# CCRF-CEM leukemia = system: CCRF-CEM leukemia
# MOLT-4 leukemia = system: MOLT-4 leukemia
# SK-MEL-28 melanoma = system: SK-MEL-28 melanoma
# UACC-62 melanoma = system: UACC-62 melanoma
Structure (SMILES),growth (HCT-15 colon),growth (HT29 colon),growth (SNB-75 CNS),growth (SNB-19 CNS),growth (U251 CNS),growth (PC-3 prostate),growth (SK-MEL-5 melanoma),growth (LOX IMVI melanoma),growth (SK-MEL-2 melanoma),growth (EKVX NSCLC),growth (SN12C renal),growth (UO-31 renal),growth (TK-10 renal),growth (ACHN renal),growth (CAKI-1 renal),growth (A498 renal),growth (CCRF-CEM leukemia),growth (MOLT-4 leukemia),growth (SK-MEL-28 melanoma),growth (UACC-62 melanoma) [%]
COC(=O)[C@]12CC[C@@H](C)[C@H](C)[C@@H]1C1=CC[C@@H]3[C@@]4(C)C(c5ncon5)=C[C@@](C)(CO)C4=CC[C@@]3(C)[C@]1(C)CC2,-64.9% (active),-68.2% (active),55.5%,6.01% (active),-59.5% (active),-12.7% (active),-71.6% (active),-93.7% (active),-51% (active),-76.5% (active),-14.4% (active),-93.5% (active),1.76% (active),-89.4% (active),20.6%,-36.4% (active),-52.5% (active),-42.8% (active),,
O=S(=O)(NCCNc1cc(-c2cn(-c3ccccc3)nc2-c2cccc(O)c2)ccn1)c1ccc(F)cc1,6.55% (active),1.75% (active),45.6%,46.5%,17.4%,15.1%,-12% (active),27.7%,22.2%,56.1%,44.2%,20.1%,46.2%,27.3%,37.1%,36.2%,5.95% (active),4.37% (active),,
Cn1c(=O)c2c(nc(N3CCCC3)n2C)n(C)c1=O,103%,94.5%,89.9%,106%,87.5%,91.2%,102%,96.5%,97.4%,98.9%,102%,,85.3%,106%,93.8%,81.9%,105%,95.1%,104%,
COc1cccc(-c2nn(-c3ccccc3)cc2-c2ccnc(NCCCNS(=O)(=O)c3ccc(C(F)(F)F)cc3)c2)c1,22.3%,-6.28% (active),47.4%,38%,27.1%,12.9%,-54.2% (active),36%,19.3%,46.5%,23%,11.3%,42.1%,22.4%,27.2%,20.3%,16.8%,-0.667% (active),,
Cn1cc(-c2csc(-c3cn(CCN)c4ccccc34)n2)c2cccnc21,46.6%,30.3%,46.8%,65.3%,-75% (active),46.7%,23.7%,45.3%,61%,50.4%,,33.2%,92.9%,56.6%,,74.9%,8.25% (active),10.1%,73%,
NCCn1cc(-c2nc(-c3c[nH]c4ncccc34)cs2)c2cc(Br)ccc21,27.1%,31%,72.7%,79.3%,67.9%,59.9%,85.1%,82.6%,101%,64%,78%,,149%,76.4%,,93.6%,60%,41.8%,99.4%,
CCCCC[C@H]1C/C=C2/C(=O)C(Cl)=C[C@@H]2C/C=C\CCCC(=O)O[C@@H](CCCCC)C/C=C2/C(=O)C(Cl)=C[C@@H]2C/C=C\CCCC(=O)O1,-24.6% (active),-56% (active),11.9%,-57.8% (active),-78.7% (active),-37.7% (active),-94.4% (active),-74.7% (active),-46% (active),5.48% (active),-42.2% (active),-89.9% (active),-20.2% (active),-93% (active),,,0.433% (active),3.32% (active),-48.1% (active),
COc1ccc(O)c(-c2cc(-c3ccc(Cl)cc3)c(C#N)c(=O)[nH]2)c1,66.5%,75.7%,62.7%,69.7%,46.6%,55.6%,57.7%,63.2%,37.9%,105%,77%,55%,87.3%,78.1%,73.3%,79.6%,37.2%,57.8%,,
Nc1c(C(=O)Nc2cccc3ccccc23)sc2nc3c(cc12)CCCC3,26.8%,2.73% (active),37.9%,39.2%,25.4%,39.9%,28.2%,38.6%,51.5%,66.4%,34.3%,42%,60.6%,44.7%,44.9%,0.0449% (active),16.6%,20.7%,,
O=C1c2ccccc2NC(c2cn(-c3ccccc3)nc2-c2cccnc2)N1Cc1ccccc1 (stereo not given),84.7%,84.5%,92.9%,109%,93.6%,76.5%,94.2%,,88%,81.3%,87.3%,65.4%,105%,102%,,,91.5%,67.9%,108%,
Oc1ccc(CCC2CCCC(CCc3ccc(OCCF)cc3)N2)cc1 (stereo not given),88.1%,87.2%,78.7%,101%,85.8%,87.8%,90%,,104%,105%,89.6%,72%,96.7%,99.8%,89.2%,96.9%,88.3%,76.2%,,
Cc1cc(C)c(NC(=O)c2sc3nc4c(cc3c2N)CCCC4)c(C)c1,32.1%,13.9%,18.5%,43.4%,27.7%,54%,50.1%,37.6%,16.8%,76.7%,,62.1%,64.7%,55.8%,53.1%,12.7%,20.4%,29.9%,,
COc1cc(-c2cc3cc(O)ccc3oc2=O)cc(OC)c1OC,91.4%,103%,65.3%,95.5%,99.3%,85.3%,93.6%,103%,92.7%,78.7%,,66.7%,104%,81.8%,84.6%,100%,94.5%,94.2%,,
O=S(=O)(NCCNc1cc(-c2cn(-c3ccccc3)nc2-c2cccc(O)c2)ccn1)c1ccccc1,17.9%,24.1%,78.4%,72.4%,43.3%,30.1%,34%,,66.3%,73.1%,63.4%,37.4%,67.1%,57.8%,60.8%,70.5%,27.6%,25.1%,,
C[C@@H](C(=O)O)c1ccc2c3cc(Cl)ccc3n(Cc3cc(=O)oc4ccc(Cl)cc34)c2c1,99.1%,96.9%,90.8%,101%,101%,98.3%,98.4%,,101%,97%,98.8%,76.3%,116%,99.8%,,102%,105%,101%,99.9%,
Cc1ccc(C)c2c1CCC2C(C)C (stereo not given),109%,105%,88.4%,101%,96.7%,90.1%,98.5%,,110%,102%,98.6%,88.5%,95.6%,97.3%,95.8%,110%,93.5%,86.4%,103%,
CCc1cccc(CC)c1NC(=O)c1sc2nc3c(cc2c1N)CCCC3,55%,77.4%,54.2%,71.3%,73.4%,63%,63.9%,75.2%,56.3%,88.9%,83.5%,,90.5%,71.8%,64.6%,40.2%,60.7%,61.9%,,
COc1cccc(-c2nn(-c3ccccc3)cc2-c2ccnc(NCCCNS(=O)(=O)c3cccc(F)c3)c2)c1,21.9%,15.1%,55.4%,42.8%,27.5%,11.9%,-45.6% (active),27.5%,4% (active),45.1%,32.3%,,36.9%,19.4%,32.4%,30.4%,11.4%,-3.37% (active),,
Nc1nc2c3ccncc3cc(-c3cccc(Cl)c3)c2c2cnccc12,28.5%,33.2%,57%,51.4%,29.2%,20%,50.4%,,59.1%,62.2%,36.4%,29.7%,32.3%,26.6%,29.1%,-12% (active),20%,3.17% (active),53.1%,
COc1cc2c(cc1-c1c(C)noc1C)ncc1nc(C3CCCCC3)n([C@@H](C)COC(F)F)c12,20.9%,13.5%,31.3%,45.6%,47.1%,30.3%,,12.5%,64.4%,39.2%,55.3%,23.6%,28.9%,37.8%,26.7%,1.93% (active),46.1%,39.5%,45.8%,21.9
COc1cc(-c2cc3ncccc3c3nc(OCCN(C)C)c4cccnc4c23)cc(OC)c1OC,23.1%,9.99% (active),-36.8% (active),15%,11.8%,16.2%,-7.91% (active),,19.8%,32.8%,2.68% (active),-70% (active),-82.7% (active),-74.5% (active),-37.3% (active),-72.6% (active),14.5%,2.03% (active),31.6%,
COC(=O)[C@]12CC[C@@H](C)[C@H](C)[C@@H]1C1=CC[C@@H]3[C@@]4(C)C[C@@H](O)OC[C@](C)(C=O)C4C(=O)C[C@@]3(C)[C@]1(C)CC2 (stereo not given in full),5.82% (active),-59.3% (active),13.3%,27.1%,0.219% (active),5.85% (active),-91.3% (active),-34.2% (active),-22.4% (active),21%,11.4%,,9.25% (active),7.86% (active),7.25% (active),,-7.54% (active),-9.93% (active),,
COC(=O)[C@]12CC[C@@H](C)[C@H](C)[C@@H]1C1=CC[C@@H]3[C@@]4(C)C[C@@H](OC(C)=O)[C@H](OC(C)=O)[C@@](C)(COC(C)=O)[C@@H]4[C@H](O)C[C@@]3(C)[C@]1(C)CC2,7.64% (active),2.23% (active),34.6%,24.2%,7.43% (active),4.25% (active),-71.5% (active),,-2.42% (active),10.7%,11%,,-1.29% (active),11.8%,11.6%,5.15% (active),12%,3.95% (active),38.6%,
